In PubChem BioAssay (NCI):
About 83,000 compounds went through this panel and 20% of them were active in at least one assay; those are over-represented in the sample as a whole.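 The test compound was applied at a single concentration to cells in 96-well plates for 48 hours, and percent growth was recorded.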 The source made the active and inactive calls. The calls were made as follows: active = growth percent below 10; inactive = the rest.

Columns and labels:
Assay in all cases: NCI-60 one-dose screen, 48 h (100 = growth as untreated, 0 = no growth, -100 = all killed)
Settings in all cases: 10 µM unless noted
[1] = tested on: K-562 leukemia
[2] = tested on: MALME-3M melanoma
[3] = tested on: MDA-MB-231 breast
[4] = tested on: RXF 393 renal
[5] = tested on: SF-268 CNS
[6] = tested on: SF-295 CNS
[7] = tested on: SF-539 CNS
[8] = tested on: UACC-257 melanoma
[9] = tested on: M14 melanoma
[10] = tested on: HCT-15 colon
[11] = tested on: HT29 colon
[12] = tested on: SNB-75 CNS
[13] = tested on: SNB-19 CNS
[14] = tested on: U251 CNS
[15] = tested on: PC-3 prostate
[16] = tested on: SK-MEL-5 melanoma
[17] = tested on: UACC-62 melanoma
[18] = tested on: LOX IMVI melanoma
[19] = tested on: SK-MEL-28 melanoma
[20] = tested on: SK-MEL-2 melanoma

Measured: growth

Clc1ccc(Cc2nnc3sc(-c4cccnc4)nn23)cc1
inactive: [1] 87.1% | [2] 108% | [3] 93.6% | [4] 85.9% | [5] 96.4% | [6] 99.9% | [7] 92.5% | [8] 109% | [9] 106% | [10] 99.6% | [11] 102% | [12] 94.4% | [13] 93.3% | [14] 99% | [15] 101% | [16] 96.4% | [17] 91.1% | [18] 96.7% | [19] 109% | [20] 113%

CS(=O)(=O)c1ccc(-c2nc3ccccn3c2C=Nc2ccc(Cl)cc2)cc1
active: [18] -59.2%
inactive: [1] 23.6% | [2] 93.6% | [3] 85.5% | [4] 105% | [5] 75.4% | [6] 87.9% | [7] 84.1% | [8] 88.4% | [9] 43.8% | [10] 34.3% | [11] 75.7% | [12] 77.9% | [13] 89.1% | [14] 91.9% | [15] 57.8% | [16] 68.6% | [17] 24.5% | [19] 74.3% | [20] 107%

CCC/C=C/C=C/C(=O)N[C@@H](Cc1cc(F)cc(F)c1)C(=O)N[C@@H]1C(=O)N2CCC[C@H]2C(=O)N2CCCC[C@H]2C(=O)N[C@@H](C)C(=O)N2C[C@H](C)C[C@H]2C(=O)O[C@H]1C
inactive: [1] 17.6% | [2] 30.8% | [3] 28.7% | [4] 46.3% | [5] 31.3% | [6] 10.3% | [7] 38.3% | [8] 17% | [9] 16.5% | [10] 16.2% | [12] 28.5% | [13] 25.8% | [14] 26.8% | [15] 14.5% | [16] 10.5% | [17] 13.6% | [19] 29%
active: [11] 9.05% | [18] -25.3% | [20] -12.9%

O=C1C2=C(C(=O)c3c(O)cccc31)C(c1ccco1)c1sc(=O)[nH]c1S2 (stereo not given)
active: [2] -92.3% | [3] 8.88% | [6] -15.6% | [7] -24% | [8] -28.2% | [9] -97.6% | [15] 8.77% | [16] -93.4% | [17] -74.9% | [18] -2.86% | [19] -28.8% | [20] -7.37%
inactive: [1] 22% | [4] 32.5% | [5] 50.7% | [10] 10.8% | [11] 12.5% | [12] 32.4% | [13] 13.6% | [14] 11.5%

Cc1ccc(-c2nc(C(Cl)Cl)nc3cc(-c4ccccc4)nn23)cc1
active: [2] 3.13% | [4] -63.8% | [9] -11.1% | [10] 5.49% | [11] -43.7% | [12] -3.07% | [14] -58.6% | [19] 1.35%
inactive: [1] 14.3% | [3] 12.9% | [5] 23.9% | [6] 10.3% | [7] 34.4% | [8] 28.9% | [13] 14.8% | [15] 26.8% | [16] 67.3% | [17] 55.7% | [18] 43.6% | [20] 88.8%

Cc1cc(=O)oc2cc(OCCCOc3ccc(/C=C/C(=O)Nc4ccc(Cl)cc4)cc3)ccc12
inactive: [1] 69.1% | [2] 56.6% | [3] 69.7% | [4] 44.9% | [5] 66.9% | [6] 77.7% | [7] 75.6% | [8] 81.5% | [9] 74.2% | [10] 60.4% | [11] 98.1% | [12] 73.3% | [13] 89.6% | [14] 56.4% | [15] 67.7% | [16] 55.9% | [17] 75.7% | [18] 40.8% | [19] 75.8% | [20] 80.4%

CCCC(=O)NC(c1ccc2c(c1)OC(F)(F)O2)c1cc(C)c2cccnc2c1O (stereo not given)
inactive: [1] 15.9% | [2] 14.4% | [3] 34.8% | [4] 55.4% | [5] 18.7% | [6] 20.9% | [10] 39.3% | [11] 32.3% | [12] 40.4% | [13] 22.5% | [14] 14.8% | [15] 36.6% | [18] 21.1% | [19] 17.1% | [20] 40.2%
active: [7] 8.69% | [8] 3.17% | [9] -11.5% | [16] -31.2% | [17] -16.7%

Nc1cc(-c2c[nH]c3ccccc23)nc2cc(-c3c[nH]c4ccccc34)nn12
active: [1] 4.17% | [10] 6.35% | [11] 9.63% | [18] -25.2%
inactive: [2] 64.5% | [3] 48.2% | [4] 38.2% | [5] 75.2% | [6] 34.8% | [7] 32.4% | [8] 70.2% | [9] 29.3% | [12] 82.5% | [13] 86.2% | [14] 29.7% | [15] 60.6% | [16] 45.6% | [17] 87.5% | [19] 59.6% | [20] 96%

C/C(=N/NC(N)=S)c1ccc(Nc2nc(SCC(C)C)nc(-c3ccc(F)cc3)c2C#N)cc1
active: [1] 4.78% | [4] -45.4% | [6] -69.8% | [7] -58.6% | [14] -39.6% | [15] -14.5% | [17] -18.4% | [18] -20% | [19] -9.66%
inactive: [2] 24.9% | [3] 15% | [5] 25.3% | [8] 63.3% | [9] 28.3% | [10] 25.2% | [11] 15% | [12] 80.6% | [13] 15.4% | [16] 37.3% | [20] 11.1%

CC(=O)c1ccc(Nc2nc(SC(C)C)nc(-c3ccccc3)c2C#N)cc1
inactive: [1] 92.6% | [2] 112% | [3] 95.7% | [4] 103% | [5] 91.9% | [6] 109% | [7] 95.5% | [8] 108% | [9] 118% | [10] 101% | [11] 99.6% | [12] 92.3% | [13] 87.2% | [14] 89.5% | [15] 88.1% | [16] 98.1% | [17] 82.3% | [18] 95.1% | [19] 104% | [20] 117%

O=C(c1ccc(Cl)cc1)C1[C@H](c2ccc(Cl)cc2)[C@@H](c2ccccc2)NC12C(=O)Nc1ccc(Br)cc12 (stereo not given in full)
active: [4] 6.62% | [11] 0.232%
inactive: [1] 17% | [2] 62.7% | [3] 37.2% | [5] 34.3% | [6] 35.4% | [7] 59.5% | [8] 57.7% | [9] 27.2% | [10] 24.6% | [12] 43.9% | [13] 60.5% | [14] 28.3% | [15] 12.8% | [16] 54.8% | [17] 37.4% | [18] 15.3% | [19] 67.3% | [20] 38.7%

Cc1sc2nc(NCc3ccccc3Cl)[nH]c(=O)c2c1C
inactive: [1] 54.8% | [2] 100% | [3] 73% | [4] 94.3% | [5] 87.6% | [6] 80.2% | [7] 77.7% | [8] 106% | [9] 105% | [10] 47.3% | [11] 103% | [12] 82.8% | [13] 102% | [14] 72.9% | [15] 73.9% | [16] 72.9% | [17] 75.8% | [18] 68.8% | [19] 98.6% | [20] 106%

CC(C)(C)Nc1nc2c(OCCc3ccccc3)cccn2c1-c1cccc(F)c1
active: [1] 1.65% | [2] -10.8% | [3] -40.9% | [4] -43% | [6] -38.2% | [7] -62.6% | [8] 1.34% | [9] -3.59% | [10] -60.2% | [11] -14.2% | [14] -43.8% | [15] -4.7% | [16] -82.4% | [17] -7.68% | [18] -83.1% | [20] -81.2%
inactive: [5] 18.8% | [12] 33.2% | [13] 20.4% | [19] 15%

c1ccc2c(NCCCn3ccnc3)c3oc4ccccc4c3nc2c1
inactive: [5] 10.7% | [8] 16.4% | [12] 17.8% | [13] 11.9% | [14] 17.9%
active: [1] 5.89% | [2] 1.01% | [3] -10% | [4] -33.3% | [6] 5.7% | [7] 4.46% | [9] 2.76% | [10] -6.93% | [11] -24% | [15] 5.76% | [16] 9.52% | [17] -14.9% | [18] -61.6% | [19] 9.69% | [20] -27.2%

CCN1C(=S)N(c2ccccc2)C2NC(=O)N(/N=C/C=C/c3ccccc3OC)C21 (stereo not given)
inactive: [1] 59.2% | [2] 87.2% | [3] 71.9% | [4] 92.4% | [5] 93.9% | [6] 87.9% | [7] 86.3% | [8] 102% | [9] 92.6% | [10] 67.6% | [11] 98.8% | [12] 71.8% | [13] 87.6% | [14] 89.4% | [15] 90.3% | [16] 92.4% | [17] 81.7% | [18] 75.4% | [19] 95.3% | [20] 120%

C=CCSc1ccc2c(c1)C(N1CCNCC1)=Nc1ccccc1O2
inactive: [1] 29.3% [8.25 µM] | [2] 86.6% [8.25 µM] | [3] 77.8% [8.25 µM] | [4] 63% [8.25 µM] | [5] 74.8% [8.25 µM] | [6] 85.1% [8.25 µM] | [7] 74.1% [8.25 µM] | [8] 83% [8.25 µM] | [9] 83.4% [8.25 µM] | [10] 85.3% [8.25 µM] | [11] 44.2% [8.25 µM] | [12] 79.8% [8.25 µM] | [13] 82.7% [8.25 µM] | [14] 61.3% [8.25 µM] | [15] 66.9% [8.25 µM] | [16] 85.5% [8.25 µM] | [17] 91.6% [8.25 µM] | [18] 51.5% [8.25 µM] | [19] 80.3% [8.25 µM] | [20] 92.3% [8.25 µM]
